The structures appear in SMILES notation. Values joined by “and” are separate entries in the source; they are usually repeats but may differ in a detail not shown here. Equal entries are not always repeated. Inconclusive results are not listed. Unmarked numbers belong to inactive results. Active and inactive are the calls of the source. Calls follow the shape of the dose curve; as a rule, active = well fitted cell-killing curve with a large enough effect; inconclusive = small, poorly fitted or top-dose-only effect, or effect the other way; inactive = no such curve, though single readings can be large or run the other way.
Potency is read from the fitted curve at half-maximal effect.

This assay in a line: Viability qHTS for spleen associated tyrosine kinase inhibitor (SYKi) drug resistant MV4-11 cells (AID 1963824). Also: nearly all actives have a fitted effect of over 35% in size. The conditions noted are these: SYKi-resistant MV4-11 viability, CellTiter-Glo, 72 h; series mostly up to 45 µM. A digest of the protocol:
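CellTiter-Glo luminescence, read 10 min after reagent addition, reports viability after a 72 hr compound exposure. Cells are an MV4-11 line made resistant to SYK inhibition, seeded at 500 per well onto compound-containing plates.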
(Quantitative high-throughput screening tests each substance at several concentrations.)
As for `O=C(Nc1nc2cc(C(F)(F)F)cc(NC3CC3)n2n1)c1cccnc1`, the Potency was 2.59 µM (active).
With `CC1(C)CC[C@]2(C(=O)O[C@@H]3O[C@H](CO[C@@H]4O[C@H](CO)[C@@H](O)[C@H](O)[C@H]4O[C@@H]4O[C@H](CO)[C@@H](O)[C@H](O)[C@H]4O)[C@@H](O)[C@H](O[C@@H]4O[C@H](CO)[C@@H](O)[C@H](O)[C@H]4O)[C@H]3O)CC[C@]3(C)C(=CCC4[C@@]5(C)CC[C@@H](O)[C@@](C)(C(=O)O[C@@H]6O[C@H](CO)[C@@H](O)[C@H](O)[C@H]6O)C5CC[C@]43C)[C@@H]2C1` (some centres undefined), the viability, % of control is 80.3% [at 9.25 µM].
As for `CCC(C)C(=O)OC1CC(O)C23C4OCC5(C(O)CC2C1(C)C(O)O4)C3C(=O)CC1(C)C(c2ccoc2)CC2OC215` (centres undefined), the Potency is 0.563 µM (active).
Still for that read-out and setting: under `Cn1c(CO)c(-c2ccccc2)c2cc([N+](=O)[O-])ccc21` stands 23.1 µM (active); under `CC1=C2CC(O)(C(C)(C)O)C(O[C@@H]3O[C@H](CO)[C@@H](O)[C@H](O)[C@H]3O)CC(C)C2CC1=O` (some centres undefined), “inactive”; under `Nc1nc2c(c(=O)[nH]1)N1CN(c3ccc(C(=O)N[C@@H](CCC(=O)O)C(=O)O)cc3)CC1CN2` (some centres undefined), 0.833 µM (active).
In the case of `CCC/C=C/c1cc2c(C=O)c(O)c(CC=C(C)C)cc2o1`, the Potency was 16.4 µM (active).
With `COC(=O)c1c(C)cc(OC(=O)c2c(C)cc(OC)cc2OC)cc1O[C@@H]1O[C@H](CO)[C@@H](O)[C@H](O)[C@H]1O`, the Potency result was “inactive”.
As for `CC#C[C@@H](CC(=O)O)c1ccc(OCc2ccc(CN3CCC4(C=Cc5ccccc54)CC3)s2)cc1`, the Potency was 11.6 µM (active).
`CO[C@@H]1[C@]2(O)C(=O)N3/C=C\C(C)(C)c4[nH]c5ccccc5c4/C=C\3C(=O)N2[C@]23[C@H](CO)C(C)(C)N2c2ccccc2[C@]13O`: the Potency result was “inactive”.
As for `COc1cc2c(cc1O)C1(OC)Cc3ccc4c(c3C1N(C)CC2)OCO4` (centres undefined), the Potency was 5.08 µM (active).
On to `Cc1cccc(C)c1OCc1cc(C(=O)N2CCC(c3ccncc3)CC2)no1`, for which the Potency is 9.2 µM (active).
As to `Cc1ccc2[nH]c(=O)c(C3=NN(C(=O)CCC(=O)O)C(c4ccc(Br)cc4)C3)c(-c3ccccc3)c2c1` (centres undefined), the Potency was 23.1 µM (active).
Still for that read-out and setting: then `C=C1C(=O)OC2CC(COC(=O)C(C)C)=C(C(C)CCCOC(C)=O)[C@@H](OC(C)=O)C12` (some centres undefined), with 8.93 µM (active); and `CC(=O)OC1CC2C(C)(C)C(=O)C=CC2(C)C2CC(=O)C3=C(CCC3C3=CC(O)OC3=O)C12C` (centres undefined), with 11.2 µM (active); and `O=C(/C=C/c1ccc(O)cc1)OC[C@@]1(O)C=C[C@@H]2C(C(=O)O)=CO[C@@H](O[C@@H]3O[C@H](CO)[C@@H](O)[C@H](O)[C@H]3O)[C@@H]21`, with “inactive”.
In the case of `CC(=O)O[C@@H]1CC[C@@]2(C)C(CC[C@]3(C)C2[C@H](O)C=C2[C@H]4[C@@H](C)[C@H](C)CC[C@]4(C)CC[C@]23C)[C@@]1(C)C(=O)O` (some centres undefined), the Potency was 7.09 µM (active).
Take `Cc1cc(C)c(-c2csc(NC(=O)c3ccccc3)n2)c(C)c1`: the Potency was 11.6 µM (active).
Take `O=C(/C=C/c1ccc(O)cc1)OCC1=C[C@@H](O)[C@@H]2C=CO[C@@H](O[C@@H]3O[C@H](CO)[C@@H](O)[C@H](O)[C@H]3O)[C@H]12`: the Potency result was “inactive”.
With `CC(=O)O[C@@H]1[C@@H](OC(=O)/C=C/c2ccccc2)[C@H](C)O[C@@H](O[C@H]2[C@@H]3C=CO[C@@H](O[C@@H]4O[C@H](CO)[C@@H](O)[C@H](O)[C@H]4O)[C@@H]3[C@@]3(CO)O[C@@H]23)[C@@H]1OC(C)=O`, the Potency entry was “inactive”.
For `C[C@@H]1O[C@@H](O[C@H]2[C@@H](OC(=O)[C@]34CCC(C)(C)CC3C3=CCC5[C@@]6(C)C[C@H](O)[C@H](O[C@@H]7O[C@H](CO)[C@@H](O)[C@H](O)[C@H]7O[C@@H]7OC[C@@H](O)[C@H](O)[C@H]7O)[C@@](C)(C(=O)O)C6CC[C@@]5(C)[C@]3(C)CC4)OC[C@H](O)[C@@H]2O)[C@H](O)[C@H](O)[C@H]1O[C@@H]1OC[C@@H](O)[C@H](O)[C@H]1O` (some centres undefined), the Potency was 1.38 µM (active).
Turning to `CNC(=O)c1ccccc1Sc1ccc2c(/C=C/c3ccccn3)n[nH]c2c1`, the Potency is 8.41 µM (active) and 1.3 µM (active) and 3.32 µM (active).
`Cc1ccc(-n2nc(C(C)(C)C)cc2NC(=O)Nc2cc(COc3cccnc3)[nH]n2)cc1`: the Potency was 0.146 µM (active).
Same read-out and setting: then `CC1C(=O)OCC2=CCN3CCC(OC(=O)C(C)(O)C1(C)O)C23` (centres undefined), with “inactive”.
